About 83,000 compounds went through this panel and 20% of them were active in at least one assay; those are over-represented in the sample as a whole.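 In brief: 96-well plates, 48 h treatment, single concentration, percent growth endpoint.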 Unmarked numbers belong to inactive results. Activity calls are given as the source filed them. How the source made its calls: active means growth percent below 10; inactive means the rest.

Some test systems named below: NCI-H23 lung; NCI-H226 lung; NCI-H322M lung; HOP-62 NSCLC; NCI-H460 lung; HOP-92 NSCLC; NCI-H522 lung; A549/ATCC NSCLC; 786-0 renal; COLO 205 colon; DU-145 prostate; K-562 leukemia; MALME-3M melanoma; MDA-MB-231 breast; RXF 393 renal; SF-268 CNS; SF-539 CNS; UACC-257 melanoma; M14 melanoma; SF-295 CNS.
Common to all, as to experiment: NCI-60 one-dose screen, 48 h (100 = growth as untreated, 0 = no growth, -100 = all killed)
Common to all, as to settings: 10 µM unless noted

Regarding `OCCNc1nc(Nc2ccc(Cl)c(Cl)c2)nc2ccccc12`, the growth in the experiment with NCI-H23 lung was 54.5%; in the experiment on NCI-H226 lung, 61.7%; in the experiment on NCI-H322M lung, 71%; in the experiment with HOP-62 NSCLC, 49.1%; in the experiment with NCI-H460 lung, 33.3%; in the experiment on HOP-92 NSCLC it was 27.4%. The growth in the experiment with NCI-H522 lung was 62%; in the experiment on A549/ATCC NSCLC it was 37%; in the experiment on 786-0 renal, 62%; with COLO 205 colon, -21.7% (active); with DU-145 prostate it was 70.9%; in the experiment on K-562 leukemia, 2.65% (active). Further, the growth in the experiment on MALME-3M melanoma was 31.1%; with MDA-MB-231 breast it was 5.57% (active); in the experiment on RXF 393 renal, 16.8%; with SF-268 CNS, 48.6%; with SF-539 CNS it was 75.1%; in the experiment with UACC-257 melanoma, 57.9%. Besides, the growth with M14 melanoma was 29.9%.
Regarding `CCc1ccccc1NC(=O)c1sc2nc3c(cc2c1N)CCCC3`, the growth with NCI-H23 lung is 52.7%; in the experiment on NCI-H226 lung, 73.4%; in the experiment with NCI-H322M lung, 74.9%; with HOP-62 NSCLC, 35.6%; in the experiment with NCI-H460 lung it was 20.6%; with HOP-92 NSCLC, 37.1%. For the same molecule, the growth in the experiment with NCI-H522 lung is 15%; in the experiment on A549/ATCC NSCLC it was 36.7%; in the experiment with 786-0 renal, 44.1%; in the experiment with COLO 205 colon, 36%; in the experiment on DU-145 prostate, 51.7%; in the experiment with K-562 leukemia, 12.1%. Also, the growth is 55.7% in the experiment on MALME-3M melanoma; 51.3% with MDA-MB-231 breast; 49.8% in the experiment with RXF 393 renal; 49.2% in the experiment on SF-268 CNS; 29.6% in the experiment on SF-295 CNS; 13.9% in the experiment with SF-539 CNS. Moreover, the growth with M14 melanoma is 24.1%.
Take `CC(C)(C)CC(C)(C)c1ccc(OCCOCC[N+](C)(C)CC(=O)[O-])cc1`: the growth in the experiment with NCI-H23 lung is 108%; in the experiment on NCI-H226 lung, 105%; in the experiment on NCI-H322M lung, 111%; in the experiment with HOP-62 NSCLC it was 106%; in the experiment with NCI-H460 lung, 110%; in the experiment on HOP-92 NSCLC it was 105%. Moreover, the growth in the experiment with NCI-H522 lung is 103%; in the experiment with A549/ATCC NSCLC it was 101%; in the experiment with 786-0 renal it was 106%; with COLO 205 colon, 105%; in the experiment with DU-145 prostate, 114%; with K-562 leukemia, 105%. The growth in the experiment on MALME-3M melanoma was 102%; in the experiment on MDA-MB-231 breast, 112%; with RXF 393 renal, 134%; with SF-268 CNS, 109%; with SF-539 CNS it was 104%; in the experiment with UACC-257 melanoma, 100%. Besides, the growth with M14 melanoma was 104%.
For `COc1ccc2c(c1)C/C(=C\c1cc(-c3cc(OC)c(OC)c(OC)c3)n[nH]1)C2=O`, the growth in the experiment on NCI-H23 lung is 90.2%; in the experiment with NCI-H226 lung it was 82.3%; with NCI-H322M lung it was 93.9%; with HOP-62 NSCLC, 103%; in the experiment on NCI-H460 lung, 106%; in the experiment with HOP-92 NSCLC it was 79.1%. The growth with NCI-H522 lung was 60.6%; with A549/ATCC NSCLC it was 92.9%; with 786-0 renal it was 95.9%; in the experiment on COLO 205 colon, 109%; in the experiment on DU-145 prostate, 113%; with K-562 leukemia, 53.7%. Further, the growth in the experiment with MALME-3M melanoma was 108%; with MDA-MB-231 breast it was 78.9%; with RXF 393 renal, 94.9%; in the experiment on SF-268 CNS it was 100%; with SF-539 CNS it was 89.5%; with UACC-257 melanoma it was 97.3%. Further, the growth in the experiment on M14 melanoma is 100%.
For the molecule `C/C(=N/NC(N)=S)C(=O)O`, the growth was 101% with NCI-H23 lung; 90.1% in the experiment with NCI-H226 lung; 103% with NCI-H322M lung; 107% in the experiment with HOP-62 NSCLC; 99.3% with NCI-H460 lung; 107% in the experiment with HOP-92 NSCLC. Besides, the growth is 95.9% in the experiment on NCI-H522 lung; 76% in the experiment with A549/ATCC NSCLC; 102% with 786-0 renal; 119% in the experiment with COLO 205 colon; 102% in the experiment on DU-145 prostate; 55.3% in the experiment with K-562 leukemia. For the same molecule, the growth is 102% in the experiment on MALME-3M melanoma; 91.1% in the experiment on MDA-MB-231 breast; 116% in the experiment with RXF 393 renal; 101% in the experiment with SF-268 CNS; 101% in the experiment on SF-539 CNS; 61.1% in the experiment with UACC-257 melanoma. Also, in the experiment on M14 melanoma, the growth was 97.4%.
For `COC(=O)CCCCCn1c2ccccc2c2c3c(c4c5ccccc5[nH]c4c21)C(=O)N(O)C3=O`, the growth was 44.1% in the experiment with NCI-H23 lung; 74.4% with NCI-H226 lung; 62.4% in the experiment with NCI-H322M lung; 26% in the experiment with HOP-62 NSCLC; 33.4% in the experiment with NCI-H460 lung; 79.4% with HOP-92 NSCLC. In addition, the growth in the experiment on NCI-H522 lung was -60% (active); in the experiment on A549/ATCC NSCLC, 80.3%; with 786-0 renal it was 76.6%; with COLO 205 colon, 36.5%; in the experiment on DU-145 prostate, 80.6%; with K-562 leukemia it was 23.8%. Also, the growth in the experiment with MALME-3M melanoma is 96%; with MDA-MB-231 breast, 41.8%; with RXF 393 renal it was 64.9%; in the experiment on SF-268 CNS, 45.6%; in the experiment with SF-295 CNS, 59.6%; with SF-539 CNS, 25.3%. Further, the growth with M14 melanoma is 39.5%.
For `NC(Cc1ccc(O)cc1)C(=O)N/N=C/c1ccccc1O` (configuration not stated), the growth with NCI-H23 lung is 99.9%; in the experiment with NCI-H226 lung, 103%; in the experiment on NCI-H322M lung, 94%; in the experiment on HOP-62 NSCLC it was 105%; in the experiment on NCI-H460 lung, 108%; with HOP-92 NSCLC it was 56.6%. Moreover, the growth is 96.6% with NCI-H522 lung; 97.5% in the experiment with A549/ATCC NSCLC; 104% with 786-0 renal; 123% in the experiment with COLO 205 colon; 105% with DU-145 prostate; 105% in the experiment with K-562 leukemia. Moreover, the growth was 80.2% with MALME-3M melanoma; 109% with MDA-MB-231 breast; 115% in the experiment on RXF 393 renal; 104% in the experiment with SF-268 CNS; 104% in the experiment on SF-539 CNS; 101% with UACC-257 melanoma. In the experiment on M14 melanoma, the growth is 98.7%.
Turning to `COc1ccc(-c2nc3ccccn3c2-c2nc3ccc(Cl)cc3[nH]2)cc1`, the growth was 98.3% in the experiment on NCI-H23 lung; 90.1% with NCI-H226 lung; 103% in the experiment with NCI-H322M lung; 114% in the experiment on HOP-62 NSCLC; 98.8% in the experiment with NCI-H460 lung; 85% in the experiment with HOP-92 NSCLC. Moreover, the growth in the experiment on NCI-H522 lung was 73.9%; with A549/ATCC NSCLC, 92.5%; with 786-0 renal, 97.6%; with COLO 205 colon, 110%; with DU-145 prostate it was 107%; in the experiment with K-562 leukemia it was 54.6%. Besides, the growth was 109% in the experiment on MALME-3M melanoma; 95.2% with MDA-MB-231 breast; 95.8% with RXF 393 renal; 112% with SF-268 CNS; 98.9% in the experiment with SF-539 CNS; 94.2% in the experiment on UACC-257 melanoma. In addition, the growth in the experiment with M14 melanoma is 103%.

The record behind these values is PubChem BioAssay (NCI).
